SMILES strings stand for the structures.

A short description of this assay: qHTS profiling of inhibitors of Plasmodium falciparum (DD2) proliferation (acoustic dispense). The following applies: P. falciparum Dd2 in erythrocytes, SYBR Green DNA, 72 h; at 49.8 µM (top of the series) unless noted. From the text: Plasmodium falciparum is a virulent malarial parasite that kills 1-2 million people worldwide each year. Transmitted by mosquitoes, the sporozoite form of the parasite enters the blood stream to infect hepatocytes, where they become merozoites that infect red blood cells (erythrocytes). Within erythrocytes, merozoites begin a […] cycle of growth and division, after which the parasite is released to infect new red blood cells. Gametocytes, which form within erythrocytes as well, circulate in the bloodstream and are ingested by the mosquito, thereby completing the life cycle. To profile malarial isolates for differential chemical responses and to identify inhibitors of malarial growth, an assay that measures P. falciparum growth and replication within erythrocytes was employed. This assay uses a DNA binding fluorescent dye (SYBR Green) to detect parasite DNA following cell lysis. Because mature erythrocytes lack DNA, only Plasmodium-derived DNA is detected.
The SYBR Green viability assay was adapted from a method described previously (Plouffe et al., 2008). For screening 3 ul culture medium was dispensed into 1536 well black clear bottom plates (Aurora Biotechnologies) using a Multidrop Combi (Thermo Fisher Scientific Inc.), 23 nL of compounds in DMSO were added by an acoustic dispenser (EDC Biosystems), and 5 ul of erythrocytes infected with P. falciparum (0.3% parasitemia, 2.5% hematocrit final concentration) were added. The plates were incubated at 37 C in a humidified incubator in 5% CO2 for 72 h, and 2 ul lysis buffer (20 mM Tris HCl, 10 mM EDTA, 0.16% saponin, 1.6% triton X, 10X SYBR Green I supplied as 10,000X […] by Invitrogen) was added to each well. The plates were mixed for 25 sec with gentle shaking and incubated overnight at room temperature in the dark. The following morning, fluorescence intensity at 485(14) nm excitation and 535(25) nm emission wavelengths was measured on an EnVision (Perkin Elmer) plate reader. Plate reads were normalized relative to the control inhibitor (0.29 uM artemisinin) and vehicle (DMSO) wells present on each plate and then corrected by an algorithm using vehicle-only control plates at the beginning and end of the compound plate stack.
On the technique in general: In qHTS, concentration-response curves come from the screen itself.
Consider `CCn1nnc2c(N3CCOCC3)nc(-c3ccc(NC(=O)Nc4ccc(C(=O)N5CCN(C)CC5)cc4)cc3)nc21`, for which the parasite growth, lower = inhibition came out at 2.15%.

`CCCCCCCCCCOc1cc2c(=O)c(C(=O)OCC)c[nH]c2cc1OCC`: the parasite growth, lower = inhibition was found to be 1.27%.

In the case of `Cc1[nH]c2ccccc2c1CCNCc1ccc(C=CC(=O)NO)cc1`, the parasite growth, lower = inhibition was -0.777%.

Turning to `Cn1cc(C2=C(c3c4n(c5ccccc35)CCC(CN)C4)C(=O)NC2=O)c2ccccc21` (stereo not given), the parasite growth, lower = inhibition amounted to 2.27%.

Take `COc1cc(NC(C)CCCN)c2ncccc2c1` (stereo not given): the parasite growth, lower = inhibition was -0.0889%.

Turning to `Clc1ccc2c(N3CCN(CCCN4CCN(c5ccnc6cc(Cl)ccc56)CC4)CC3)ccnc2c1`, the parasite growth, lower = inhibition was -0.434% [at 23.2 µM].

Consider `CC(C=CC(=O)NO)=C[C@@H](C)C(=O)c1ccc(N(C)C)cc1`, for which the parasite growth, lower = inhibition is -0.545%.

In the case of `O=C1C(=O)c2ccccc2C(O)=C1C1CCC(c2ccc(Cl)cc2)CC1` (stereo not given), the parasite growth, lower = inhibition was found to be 3.04%.

As for `CCOC(=O)[C@H](CCc1ccccc1)N[C@H]1CS[C@H](c2cccs2)CN(CC(=O)O)C1=O`, the parasite growth, lower = inhibition was found to be 61.3%.

Turning to `O=C1NC(=O)C(=Cc2ccc3nccc(-c4ccncc4)c3c2)S1`, the parasite growth, lower = inhibition stood at 0.455%.

As to `Cc1cn[nH]c1`, the parasite growth, lower = inhibition is 23.6%.

Regarding `C[C@H]1c2cccc(O)c2C(O)=C2C(=O)[C@]3(O)C(O)=C(C(N)=O)C(=O)[C@@H](N(C)C)[C@@H]3[C@@H](O)[C@@H]21`, the parasite growth, lower = inhibition is 1.85%.

Take `COc1ccc2nc3cc(Cl)ccc3c(Nc3cc(CN4CCCC4)c(O)c(CN4CCCC4)c3)c2n1`: the parasite growth, lower = inhibition came out at 0.653%.

For `CN[C@@H]1C[C@H]2O[C@@](C)([C@H]1OC)n1c3ccccc3c3c4c(c5c6ccccc6n2c5c31)C(=O)N[C@H]4O`, the parasite growth, lower = inhibition came to 0.898%.

On to `CC[C@@]1([C@@H]2O[C@@H]([C@H]3O[C@@](O)(CO)[C@H](C)C[C@H]3C)C[C@H]2C)CC[C@H]([C@]2(C)CC[C@]3(C[C@H](O)[C@@H](C)[C@@H]([C@@H](C)[C@@H](OC)[C@H](C)C(=O)O)O3)O2)O1`, for which the parasite growth, lower = inhibition was -0.231% [at 23.2 µM].

With `NC(=NCCCCCCN=C(N)N=C(N)Nc1ccc(Cl)cc1)N=C(N)Nc1ccc(Cl)cc1`, the parasite growth, lower = inhibition is 3.29%.

In the case of `C=CCn1c(=O)c2cnc(Nc3ccc(N4CCN(C)CC4)cc3)nc2n1-c1cccc(C(C)(C)O)n1`, the parasite growth, lower = inhibition was -0.0983%.

With `CC(C)C[C@H](NC(=O)[C@H](CCc1ccccc1)NC(=O)CN1CCOCC1)C(=O)N[C@@H](Cc1ccccc1)C(=O)N[C@@H](CC(C)C)C(=O)[C@@]1(C)CO1`, the parasite growth, lower = inhibition was 0.838%.

As for `COCCn1c2c([n+](Cc3cnccn3)c1C)C(=O)c1ccccc1C2=O`, the parasite growth, lower = inhibition was -0.378%.

Regarding `CC[C@H]1CN2CCc3cc(OC)c(OC)cc3[C@H]2C[C@@H]1C[C@@H]1NCCc2cc(OC)c(OC)cc21`, the parasite growth, lower = inhibition was 0.111%.

Consider `Cn1cc(CNCC2CCN(c3ncc(C(=O)NO)cn3)CC2)c2ccccc21`, for which the parasite growth, lower = inhibition came out at 0.158%.

`COC(=O)[C@]12CCC(C)(C)C[C@@H]1[C@@H]1C(=O)C=C3[C@@]4(C)C=C(C#N)C(=O)C(C)(C)[C@@H]4CC[C@@]3(C)[C@]1(C)CC2`: the parasite growth, lower = inhibition came to 23.1%.

With `CO[C@H]1C=CC=C(C)C(=O)NC2=CC(=O)C(NCCN(C)C)=C(C[C@@H](C)C[C@H](OC)[C@@H](O)[C@@H](C)C=C(C)[C@@H]1OC(N)=O)C2=O`, the parasite growth, lower = inhibition is -1.01%.

With `COc1ncc(-c2ccc3nccc(-c4ccnnc4)c3c2)cc1NS(=O)(=O)c1ccc(F)cc1F`, the parasite growth, lower = inhibition is -0.286%.

On to `Cn1c2ccccc2c2c3c(c4c5ccccc5n(CCC#N)c4c21)CNC3=O`, for which the parasite growth, lower = inhibition was 70.2%.

For the compound `CCS(=O)(=O)Nc1ccc2[nH]c(O)c(C(=Nc3ccc(CN4CCCCC4)cc3)c3ccccc3)c2c1`, the parasite growth, lower = inhibition is -0.594%.

Regarding `Cc1nc2cnc3ccc(C#Cc4cccnc4)cc3c2n1-c1ccc(C(C)(C)C#N)cc1`, the parasite growth, lower = inhibition turned out to be 0.532%.

Consider `CN([C@@H](Cc1ccc(OS(=O)(=O)c2cccc3cnccc23)cc1)C(=O)N1CCN(c2ccccc2)CC1)S(=O)(=O)c1cccc2cnccc12`, for which the parasite growth, lower = inhibition was 0.489%.

Consider `C=C[C@@H]1CN2CCC1C[C@@H]2C(O)c1ccnc2ccc(OC)cc12` (stereo not given in full), for which the parasite growth, lower = inhibition was 1.83%.

Turning to `CCNC(=O)c1noc(-c2cc(C(C)C)c(O)cc2O)c1-c1ccc(CN2CCOCC2)cc1`, the parasite growth, lower = inhibition was determined as 112%.

Consider `CC1(C)N=C(N)N=C(N)N1c1ccc(Cl)cc1`, for which the parasite growth, lower = inhibition turned out to be 3.98%.

Regarding `CC(=O)Nc1nc(C)c(-c2ccc(Cl)c(S(=O)(=O)NCCO)c2)s1`, the parasite growth, lower = inhibition was -0.252%.

For the compound `CS[C@H]1SC[C@@H]2C(=O)N(C)[C@H](C(C)C)C(=O)OC[C@H](NC(=O)c3cnc4ccccc4n3)C(=O)N[C@H](C)C(=O)N(C)[C@@H]1C(=O)N(C)[C@H](C(C)C)C(=O)OC[C@H](NC(=O)c1cnc3ccccc3n1)C(=O)N[C@H](C)C(=O)N2C`, the parasite growth, lower = inhibition amounted to 0.25%.

With `C[C@@H](Oc1ccc2[nH]nc(C=Cc3cnn(CCO)c3)c2c1)c1c(Cl)cncc1Cl`, the parasite growth, lower = inhibition was found to be 1.14%.

`CC(C)n1nc(-c2ccc3oc(N)nc3c2)c2c(N)ncnc21`: the parasite growth, lower = inhibition was -0.0305%.

Take `C=C[C@@H]1CN2CC[C@@H]1C[C@H]2[C@H](O)c1ccnc2ccc(OC)cc12`: the parasite growth, lower = inhibition was found to be 0.438%.

Take `CC(=NNC(=S)N1CCC1)c1ccccn1`: the parasite growth, lower = inhibition is -0.523%.

With `COc1ccc(-c2ccc3ncc4c(c3c2)n(-c2ccc(N3CCNCC3)c(C(F)(F)F)c2)c(=O)n4C)cn1`, the parasite growth, lower = inhibition amounted to 2.81%.

Turning to `CCC[C@H](Nc1nc(-c2ccc(NC(=O)NCC)c(OC)c2)ncc1C)c1cccnc1`, the parasite growth, lower = inhibition came out at 1.45%.

For `CS(=O)(=O)CCNCc1ccc(-c2ccc3ncnc(Nc4ccc(OCc5cccc(F)c5)c(Cl)c4)c3c2)o1`, the parasite growth, lower = inhibition was found to be 5.58%.

Source of the values: PubChem BioAssay AID743365 (National Center for Advancing Translational Sciences (NCATS), 2014).
